Results taken from the supplement of paper PMC3150612.
± gives the standard deviation of the averaged measurements.

Columns and labels:
Drosophila melanogaster [1] = assay: olfactory response index (dipstick assay) (fraction of flies (RI; 1 aversion, 0.5 indifferent, 0 attraction)); higher = stronger aversion to the odorant; settings: odorant concentration: 1% v/v, male
Drosophila melanogaster [2] = assay: as above; settings: odorant concentration: 1% v/v, female
[3] = genotype (tubulin-GAL4 x UAS-RNAi line; control = progenitor): A5
[4] = genotype (tubulin-GAL4 x UAS-RNAi line; control = progenitor): control
[5] = genotype (tubulin-GAL4 x UAS-RNAi line; control = progenitor): obp 18a
[6] = genotype (tubulin-GAL4 x UAS-RNAi line; control = progenitor): obp 22a
[7] = genotype (tubulin-GAL4 x UAS-RNAi line; control = progenitor): obp 28a
[8] = genotype (tubulin-GAL4 x UAS-RNAi line; control = progenitor): obp 56a
[9] = genotype (tubulin-GAL4 x UAS-RNAi line; control = progenitor): obp 56c
[10] = genotype (tubulin-GAL4 x UAS-RNAi line; control = progenitor): obp 56f
[11] = genotype (tubulin-GAL4 x UAS-RNAi line; control = progenitor): obp 57a
[12] = genotype (tubulin-GAL4 x UAS-RNAi line; control = progenitor): obp 57b
[13] = genotype (tubulin-GAL4 x UAS-RNAi line; control = progenitor): obp 58c
[14] = genotype (tubulin-GAL4 x UAS-RNAi line; control = progenitor): obp 59a
[15] = genotype (tubulin-GAL4 x UAS-RNAi line; control = progenitor): obp 83a
[16] = genotype (tubulin-GAL4 x UAS-RNAi line; control = progenitor): obp 83c
[17] = genotype (tubulin-GAL4 x UAS-RNAi line; control = progenitor): obp 93a
[18] = genotype (tubulin-GAL4 x UAS-RNAi line; control = progenitor): obp 99b
[19] = genotype (tubulin-GAL4 x UAS-RNAi line; control = progenitor): obp 56h
[20] = genotype (tubulin-GAL4 x UAS-RNAi line; control = progenitor): obp 58b

Row | SMILES | olfactory response index (Drosophila melanogaster [1]; [3]) | olfactory response index (Drosophila melanogaster [1]; [4]) | olfactory response index (Drosophila melanogaster [1]; [5]) | olfactory response index (Drosophila melanogaster [1]; [6]) | olfactory response index (Drosophila melanogaster [1]; [7]) | olfactory response index (Drosophila melanogaster [1]; [8]) | olfactory response index (Drosophila melanogaster [1]; [9]) | olfactory response index (Drosophila melanogaster [1]; [10]) | olfactory response index (Drosophila melanogaster [1]; [11]) | olfactory response index (Drosophila melanogaster [1]; [12]) | olfactory response index (Drosophila melanogaster [1]; [13]) | olfactory response index (Drosophila melanogaster [1]; [14]) | olfactory response index (Drosophila melanogaster [1]; [15]) | olfactory response index (Drosophila melanogaster [1]; [16]) | olfactory response index (Drosophila melanogaster [1]; [17]) | olfactory response index (Drosophila melanogaster [1]; [18]) | olfactory response index (Drosophila melanogaster [1]; [19]) | olfactory response index (Drosophila melanogaster [2]; [3]) | olfactory response index (Drosophila melanogaster [2]; [4]) | olfactory response index (Drosophila melanogaster [2]; [5]) | olfactory response index (Drosophila melanogaster [2]; [6]) | olfactory response index (Drosophila melanogaster [2]; [7]) | olfactory response index (Drosophila melanogaster [2]; [8]) | olfactory response index (Drosophila melanogaster [2]; [9]) | olfactory response index (Drosophila melanogaster [2]; [10]) | olfactory response index (Drosophila melanogaster [2]; [11]) | olfactory response index (Drosophila melanogaster [2]; [12]) | olfactory response index (Drosophila melanogaster [2]; [20]) | olfactory response index (Drosophila melanogaster [2]; [13]) | olfactory response index (Drosophila melanogaster [2]; [14]) | olfactory response index (Drosophila melanogaster [2]; [15]) | olfactory response index (Drosophila melanogaster [2]; [16]) | olfactory response index (Drosophila melanogaster [2]; [17]) | olfactory response index (Drosophila melanogaster [2]; [18]) | olfactory response index (Drosophila melanogaster [2]; [19])
1 | CCC=O [propanal] | 0.408 ± 0.047 | 0.158 ± 0.045 | 0.029 ± 0.031 | 0.1 ± 0.017 | 0.165 ± 0.13 | 0.111 ± 0.025 | 0.0917 ± 0.11 | 0.119 ± 0.083 | 0.0926 ± 0.076 | 0.254 ± 0.19 | 0.0938 ± 0.037 | 0.498 ± 0.047 | 0.164 ± 0.14 | 0.238 ± 0.095 | 0.289 ± 0.13 | 0.112 ± 0.019 | 0.233 ± 0.08 | 0.637 ± 0.17 | 0.467 ± 0.19 | 0.4 ± 0.18 | 0.583 ± 0.12 | 0.523 ± 0.039 | 0.24 ± 0.21 | 0.479 ± 0.049 | 0.333 ± 0.22 | 0.572 ± 0.086 | 0.66 ± 0.036 | 0.625 ± 0.097 | 0.305 ± 0.24 | 0.611 ± 0.11 | 0.312 ± 0.14 | 0.662 ± 0.086 | 0.688 ± 0.087 | 0.461 ± 0.039 | 0.356 ± 0.19
2 | CCOC(C)=O [ethyl acetate] | 0.36 ± 0.22 | 0.266 ± 0.16 | 0.417 ± 0.15 | 0.176 ± 0.084 | 0.311 ± 0.18 | 0.0854 ± 0.099 | 0.17 ± 0.14 | 0.364 ± 0.31 | 0.236 ± 0.099 | 0.326 ± 0.14 | 0.181 ± 0.14 | 0.324 ± 0.23 | 0.21 ± 0.068 | 0.255 ± 0.11 | 0.352 ± 0.12 | 0.15 ± 0.14 | 0.227 ± 0.13 | 0.677 ± 0.11 | 0.639 ± 0.27 | 0.507 ± 0.12 | 0.669 ± 0.04 | 0.709 ± 0.13 | 0.486 ± 0.2 | 0.3 ± 0.1 | 0.559 ± 0.26 | 0.629 ± 0.015 | 0.61 ± 0.14 | 0.513 ± 0.31 | 0.561 ± 0.091 | 0.502 ± 0.25 | 0.471 ± 0.087 | 0.572 ± 0.0067 | 0.541 ± 0.13 | 0.2 ± 0.11 | 0.479 ± 0.06
3 | C=C(C)[C@H]1CC=C(C)C(=O)C1 [(S)-carvone] | 0.57 ± 0.068 | 0.456 ± 0.062 | 0.22 ± 0.068 | 0.372 ± 0.058 | 0.384 ± 0.14 | 0.142 ± 0.051 | 0.186 ± 0.057 | 0.525 ± 0.15 | 0.277 ± 0.15 | 0.4861 ± 0.0015 | 0.468 ± 0.1 | 0.657 ± 0.13 | 0.304 ± 0.27 | 0.555 ± 0.19 | 0.382 ± 0.14 | 0.171 ± 0.066 | 0.504 ± 0.17 | 0.729 ± 0.063 | 0.65 ± 0.074 | 0.558 ± 0.053 | 0.775 ± 0.06 | 0.651 ± 0.073 | 0.357 ± 0.1 | 0.678 ± 0.2 | 0.676 ± 0.1 | 0.613 ± 0.085 | 0.73 ± 0.15 | 0.49 ± 0.07 | 0.597 ± 0.064 | 0.739 ± 0.031 | 0.589 ± 0.045 | 0.398 ± 0.079 | 0.715 ± 0.056 | 0.468 ± 0.041 | 0.683 ± 0.086
4 | CC(=O)c1ccccc1 [acetophenone] | 0.629 ± 0.048 | 0.394 ± 0.035 | 0.26 ± 0.13 | 0.231 ± 0.17 | 0.419 ± 0.18 | 0.275 ± 0.14 | 0.265 ± 0.077 | 0.655 ± 0.15 | 0.332 ± 0.051 | 0.318 ± 0.13 | 0.578 ± 0.18 | 0.533 ± 0.14 | 0.745 ± 0.16 | 0.066 ± 0.075 | 0.242 ± 0.12 | 0.326 ± 0.023 | 0.657 ± 0.11 | 0.747 ± 0.024 | 0.69 ± 0.11 | 0.588 ± 0.13 | 0.67 ± 0.066 | 0.656 ± 0.078 | 0.503 ± 0.066 | 0.602 ± 0.057 | 0.801 ± 0.055 | 0.668 ± 0.1 | 0.629 ± 0.053 | 0.621 ± 0.061 | 0.562 ± 0.14 | 0.717 ± 0.05 | 0.45 ± 0.15 | 0.631 ± 0.082 | 0.69 ± 0.067 | 0.376 ± 0.15 | 0.489 ± 0.037
5 | CCCCCC(C)=O [2-heptanone] | 0.365 ± 0.086 | 0.0673 ± 0.066 | 0.32 ± 0.1 | 0.304 ± 0.1 | 0.331 ± 0.084 | 0.185 ± 0.082 | 0.239 ± 0.077 | 0.395 ± 0.14 | 0.214 ± 0.038 | 0.368 ± 0.13 | 0.328 ± 0.063 | 0.444 ± 0.12 | 0.339 ± 0.11 | 0.352 ± 0.13 | 0.345 ± 0.26 | 0.138 ± 0.044 | 0.393 ± 0.17 | 0.49 ± 0.16 | 0.483 ± 0.17 | 0.409 ± 0.092 | 0.417 ± 0.12 | 0.526 ± 0.081 | 0.392 ± 0.12 | 0.494 ± 0.073 | 0.452 ± 0.21 | 0.718 ± 0.062 | 0.571 ± 0.15 | 0.277 ± 0.015 | 0.272 ± 0.051 | 0.598 ± 0.13 | 0.4 ± 0.15 | 0.537 ± 0.17 | 0.443 ± 0.18 | 0.28 ± 0.017 | 0.513 ± 0.22
6 | CC(C)=CCCC(C)=CC=O (mixture of isomers) [citral] | 0.266 ± 0.06 | 0.226 ± 0.041 | 0.202 ± 0.06 | 0.17 ± 0.11 | 0.387 ± 0.092 | 0.0537 ± 0.02 | 0.186 ± 0.067 | 0.452 ± 0.042 | 0.215 ± 0.046 | 0.321 ± 0.11 | 0.166 ± 0.046 | 0.517 ± 0.0054 | 0.101 ± 0.099 | 0.292 ± 0.16 | 0.285 ± 0.083 | 0.0832 ± 0.075 | 0.226 ± 0.13 | 0.595 ± 0.02 | 0.674 ± 0.046 | 0.292 ± 0.12 | 0.474 ± 0.18 | 0.552 ± 0.055 | 0.195 ± 0.075 | 0.606 ± 0.034 | 0.639 ± 0.027 | 0.636 ± 0.17 | 0.642 ± 0.097 | 0.687 ± 0.15 | 0.409 ± 0.19 | 0.68 ± 0.086 | 0.479 ± 0.091 | 0.262 ± 0.091 | 0.536 ± 0.16 | 0.317 ± 0.01 | 0.66 ± 0.13
7 | C=C(C)[C@@H]1CC=C(C)C(=O)C1 [(R)-carvone] | 0.627 ± 0.12 | 0.163 ± 0.067 | 0.206 ± 0.16 | 0.34 ± 0.1 | 0.499 ± 0.09 | 0.396 ± 0.16 | 0.158 ± 0.14 | 0.201 ± 0.076 | 0.207 ± 0.1 | 0.378 ± 0.18 | 0.24 ± 0.096 | 0.541 ± 0.14 | 0.422 ± 0.069 | 0.146 ± 0.12 | 0.472 ± 0.21 | 0.233 ± 0.12 | 0.306 ± 0.22 | 0.747 ± 0.074 | 0.712 ± 0.019 | 0.484 ± 0.18 | 0.5 ± 0.16 | 0.662 ± 0.12 | 0.532 ± 0.2 | 0.712 ± 0.2 | 0.616 ± 0.13 | 0.582 ± 0.15 | 0.685 ± 0.13 | 0.622 ± 0.14 | 0.684 ± 0.077 | 0.711 ± 0.059 | 0.535 ± 0.06 | 0.655 ± 0.11 | 0.708 ± 0.16 | 0.676 ± 0.022 | 0.615 ± 0.14
